Reference: PubChem BioAssay
Active and inactive are the calls of the source. Unless noted, how the calls were made is not given here.

What was measured:
[1] = test system: Wnt5a (protein binding on small-molecule microarray); assay: small molecules binding Wnt5a protein – biophysical, small-molecule microarray, 635/667 nm fluorescence, primary screen (AID 1142); settings: 635 nm fluorescence, higher = more signal;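 further: fluorescence read at 667 nm with signal to noise per printed feature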
[2] = ATP-based viability of Huh7 replicon cells – cell-based, CellTiter-Glo luminescence, basal, 48 h, cytotoxicity control for HCV replication inhibitor project, primary screen (AID 1143); settings: higher = more signal, called active from +8 up or from −8 down;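 further: Huh7 hepatoma cells carrying a hepatitis C replication reporter with no stimulus; test concentration not given here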
[3] = Pseudomonas biofilm growth suppression – PAO1 strain, BacTiter-Glo luminescence, LB-PBS, primary screen (AID 1144); settings: P. aeruginosa PAO1 biofilm, 12 h, higher = more signal
[4] = basal CRE-LacZ reporter activity in PC12 – cell-based, unstimulated, primary screen (AID 1145); settings: no forskolin, luminescence, 4.5 h, higher = more signal, called active from +8 up or from −8 down
[5] = forskolin-driven CRE-LacZ activity in PC12 – cell-based, CRE-LacZ reporter, forskolin-stimulated, primary screen (AID 1146); settings: luminescence, 4.5 h, higher = more signal, called active from +8 up or from −8 down;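 further: PC12 cells with 6xCRE LacZ reporter stimulated by forskolin 10 µM; beta-galactosidase reporter signal reflecting CREB driven transcription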
[6] = molecular target: Streptavidin (Streptomyces avidinii) (UniProt P22629); assay: compounds binding control protein streptavidin – biophysical, small-molecule microarray, 635/667 nm fluorescence, artefact control for SMM compound annotation, primary screen (AID 1147); settings: higher = more signal;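 further: signal reflects streptavidin binding to arrayed compounds as a control protein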
[7] = probe aInhba binding on compound microarray – biochemical, small-molecule microarray, 635/667 nm fluorescence, primary screen (AID 1148); settings: higher = more signal;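 further: score merges 667nm spot fluorescence with signal-to-noise for antibody binding to printed compounds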
Torsin-1A (Homo sapiens) [8] = molecular target: Torsin-1A (Homo sapiens) (UniProt O14656); assay: TOR1A wild-type binding on microarray – cell lysate, small-molecule microarray, lysate, 635/667 nm, primary screen (AID 1149); settings: COS7 hTOR1A-WT lysate, 635 nm fluorescence, higher = more signal
Torsin-1A (Homo sapiens) [9] = molecular target: Torsin-1A (Homo sapiens) (UniProt O14656); assay: torsin A mutant lysate binding on microarrays – cell lysate, small-molecule microarray, COS7 lysate, 635/667 nm fluorescence, primary screen (AID 1150); settings: COS7 hTOR1A mutant lysate, 635 nm fluorescence, higher = more signal;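 further: score pools 667 nm emission and signal to noise measuring lysate protein binding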
[10] = test system: Sonic hedgehog protein (Shh); assay: Sonic hedgehog microarray binding compounds – biochemical, small-molecule microarray, 635/667 nm fluorescence, primary screen (AID 1151); settings: 635 nm fluorescence, higher = more signal;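 further: Shh protein binding to compounds spotted on small-molecule microarray slides; score combines spot fluorescence intensity with signal-to-noise across triplicate slides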

Chain of Streptavidin (Streptomyces avidinii) (P22629 whole entry, looked up): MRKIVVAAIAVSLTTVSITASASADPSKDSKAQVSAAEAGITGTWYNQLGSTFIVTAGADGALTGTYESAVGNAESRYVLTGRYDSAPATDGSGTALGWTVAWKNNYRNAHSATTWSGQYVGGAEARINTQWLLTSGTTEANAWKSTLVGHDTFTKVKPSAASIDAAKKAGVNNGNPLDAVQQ
Chain of Torsin-1A (Homo sapiens) (O14656 whole entry, looked up): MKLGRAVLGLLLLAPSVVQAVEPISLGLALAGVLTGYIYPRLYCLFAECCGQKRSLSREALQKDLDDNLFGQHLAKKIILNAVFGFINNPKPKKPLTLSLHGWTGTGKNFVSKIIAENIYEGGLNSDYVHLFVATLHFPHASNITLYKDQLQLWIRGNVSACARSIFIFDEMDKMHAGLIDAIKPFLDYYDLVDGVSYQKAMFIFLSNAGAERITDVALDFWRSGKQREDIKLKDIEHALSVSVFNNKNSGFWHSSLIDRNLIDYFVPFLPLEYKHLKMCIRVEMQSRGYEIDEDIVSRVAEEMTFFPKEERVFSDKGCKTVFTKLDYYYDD

SMILES	composite z-score [1]	z-score [2]	z-score [3]	z-score [4]	z-score [5]	composite z-score [6]	composite z-score [7]	composite z-score (Torsin-1A (Homo sapiens) [8])	composite z-score (Torsin-1A (Homo sapiens) [9])	composite z-score [10]
CC(C)(C)OC(=O)CC[C@]1(C(=O)N2CCOCC2)COC(c2ccc(OCCCO)cc2)=N1	-0.278	-0.107 (inactive)	-0.367 (inactive)	1.34 (inactive)	-0.841 (inactive)	-0.0376	0.171	0.701	1.48	-0.447
COC(=O)[C@@]1(Cc2ccc(F)cc2)[C@H]2c3cc(C(=O)N4CCCC4)n(CCc4c[nH]c5cc(F)ccc45)c3C[C@H]2CN1C(=O)c1ccccc1	1.43	-2.66 (inactive)	0.449 (inactive)	0.197 (inactive)	0.654 (inactive)	1.12	0.0049	1.2	1.29	0.0034
CCCCN1CC=CC23O[C@@H]4C=CCCOC(=O)C4[C@H]2C(=O)N(CCO)[C@@H]3C1=O (stereo not given in full)	-0.213	0.142 (inactive)	-0.892 (inactive)	-1.45 (inactive)	-0.34 (inactive)	-0.434	-0.0405	-0.856	-0.508	1.71
CC(CO)N1C(=O)[C@@H]2[C@H]3C(=O)OCC=C[C@H]3OC23C=CCN(c2ccc4ccccc4c2)C(=O)[C@@H]13 (stereo not given in full)	-1.02	0.417 (inactive)	1.19 (inactive)	0.862 (inactive)	-0.702 (inactive)	-1.06	-0.128	-2.15	-1.05	-1.19
CCOC(=O)C=C1C[C@@H](c2cccc([N+](=O)[O-])c2)O[C@@H](c2cccc([N+](=O)[O-])c2)O1	0.719	-3.18 (inactive)	0.397 (inactive)	-0.527 (inactive)	-0.495 (inactive)	0.865	0.503	0.167	0.582	0.147
COc1ccc([Si](C)(C)[C@H]2[C@H](CCO)O[C@@]3(C(=O)N(Cc4ccccc4)c4ccc(NC(=O)[C@H](C)O)cc43)[C@@H]2C)cc1	0.571	-7.85 (inactive)	-1.29 (inactive)	20.8 (active)	1.12 (inactive)	0.0684	0.0659	0.569	0.437	1.33
O=C1C2C=CC(C(O)C3CCCCC3)N(Nc3ccccc3F)C2C(=O)N1c1ccccc1 (stereo not given)	0.442	-2.88 (inactive)	-0.469 (inactive)	0.826 (inactive)	-0.904 (inactive)	1.5	0.448	0.258	1.12	-0.324
CC(C)c1ccc(NN2C(C(O)C3=C[C@H]4C[C@@H](C3)C4(C)C)C=CC3C(=O)N(c4ccccc4)C(=O)C32)cc1 (stereo not given in full)	0.747	-0.005 (inactive)	-0.335 (inactive)	0.443 (inactive)	0.551 (inactive)	1.56	0.234	0.281	0.562	-0.0766
